Assay outcomes as filed in PubChem BioAssay.
Compounds with a hit are over-represented: about 21% of the library has one in this group of screens.
Pf growth 96h – inhibits malaria parasite growth, 96 h; P. falciparum luciferase reporter growth, 96 h; Potency, µM (series often up to 28.7 µM), for inactives: top-dose activity change, negative = inhibition, most hits filed as inhibitors; hit rate 6.9% among 320,000; further: potency means the concentration at half of the fitted maximal effect; on the % scale 0 is the no-effect control and ±100 the full control effect
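Cell-based qHTS: luciferase-tagged P. falciparum in erythrocytes (2% hematocrit, 0.05% parasitemia final) incubated with compounds for 96 hours, 37 C, 5% CO2; luciferase detection reagent then added and luminescence measured.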
Pf growth 48h – P. falciparum growth inhibition at 48 hours (one generation) | P. falciparum luciferase growth in erythrocytes, 48 h | Potency, µM (highest dose often 28.7 µM), for the others: top-dose activity change, negative = inhibition, usual class: inhibitors | hit rate 5.9% among 310,000; further: potency means the concentration at half of the fitted maximal effect; on the % scale 0 is the no-effect control and ±100 the full control effect
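Luciferase-expressing parasites in RBCs, 2% Hct / 0.1% parasitemia final; RPMI 1640 + 0.5% Albumax; 37 C, 5% CO2, one generation; luminescence read-out, lower signal = inhibition.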
Cycloheximide cs – counter-screen hit for Shiga toxin inhibitors, cycloheximide; cell reporter, cycloheximide protein synthesis inhibition counterscreen; max response, %; hit rate 12% among 300,000; AID 2314; in the data active means max response mostly above about 13%, no sharp cut-off; inactive means mostly below about 14%; further: read at 38.3 µM for the half of the compounds with a filed dose; 0% is about no effect
Shiga toxin inh – blocks Shiga toxin action in Vero cells | Vero cells, Shiga toxin protein synthesis inhibition reporter | inhibition, % at 38.7 µM | AID 2315 | hit rate 9.2% among 290,000; in the data active means inhibition mostly above about 28%, no sharp cut-off; inactive means mostly below about 43%; further: 0% is about no effect
* hit, by the source's call; i = inactive; u = inconclusive; x = not tested or not shown. Unless noted, the call rests on the fitted dose curve; in most records, active means well fitted inhibition curve with a large enough effect; inconclusive means small, poorly fitted or top-dose-only effect, or another doubt; inactive means no such curve, though single readings can be large or run the other way.

SMILES | Pf growth 96h | Pf growth 48h | Cycloheximide cs | Shiga toxin inh
Cc1ccc(NC(=O)NCc2ccccn2)cc1Cl | 76.2% | 30.4% | 24.6* | 39.1*
CCOC(=O)C1=C(COC(=O)C(CC)c2ccccc2)NC(=O)NC1C (stereo unspecified) | 10.6% | 2.8% | x | x
O=c1ccc(-c2ccc(S(=O)(=O)Nc3cccc(Br)c3)o2)n[nH]1 | -3.6% | 11.1% | -2.3 | 17.4
CC(=O)NCCNC(=O)CNC(=O)c1ccc(Cl)cc1 | i | 15.4% | -1.6 | -7.1
O=C(CCc1ccccc1)NCc1ccc2c(c1)OCO2 | -28.6% | 17.9% | 14.0* | 19.4
CCNC(=S)N/N=C/c1cc(C)ccc1C | 32.1% | 17.8% | -1.2 | -4.9
CCC(Sc1nnnn1C)C(=O)Nc1ccc(C(C)=O)cc1 (stereo unspecified) | x | 0.0% | 23.3* | 114.8*
CSCC[C@H](NC(=O)[C@@H]1Cc2c([nH]c3ccccc23)C2c3ccccc3C(=O)N21)C(=O)NCC1CCCO1 (stereo partly specified) | 9.28µM* | u | 1.9 | -1.7
Cc1nnc(SCc2ccc(F)cc2)n1NC/C=C/c1ccccc1 | 5.86µM* | -9.6% | -1.4 | 7.8
CC(C)(C)c1ccc(N=C2SCC(=O)N2Cc2cccs2)cc1 | -31.6% | u | 46.9* | 49.7*
CC(C)(C)C(=O)/C(C#N)=C/c1cccs1 | 1.9% | 7.5% | -1.5 | -3.4
CCCOc1ccccc1/C=N/NC(=O)C1CC1 | 13.6% | u | -2.8 | -2.9
N/C(Cc1cccc2ccccc12)=N\OC(=O)c1ccc(Br)o1 | 22.4% | u | 18.4 | 46.6
C[C@H](O)CN(C)C | -13.0% | 5.8% | x | x
CC(=O)c1sc2nc(=O)c(C)nn2c1C | 3.7µM* | 12.8% | -4.2 | 1.9
Cc1ccc2nc(-c3ccccc3)cc(C(=O)N3CCc4ccccc4C3)c2c1 | 11.7µM* | 9.28µM* | 17.0 | -5.3
O=C(CS(=O)(=O)c1cn(CC(=O)N2CCOCC2)c2ccccc12)Nc1ccccc1F | -8.0% | -6.4% | 1.1 | -2.1
Cc1cc(C)n2nc(/C(C#N)=C/c3ccccn3)c(C#N)c2n1 | u | 418.9% | 25.3* | 27.5
CN(C)c1ccc(C2CC(c3ccccc3)=Nc3nc(-c4ccccc4)cn32)cc1 (stereo unspecified) | 5.22µM* | 8.28µM* | 30.8* | 11.7
Cc1cccc(C(=O)Nc2nnc(Cc3ccccc3)s2)c1 | 10.4µM* | u | 9.3* | 8.4
CCCn1c(N)c(N(CCOC)C(=O)c2cc3c(s2)CCCCC3)c(=O)[nH]c1=O | 13.4% | 18.1% | -2.8 | -11.3
C=CCn1c(SCC(=O)Nc2cccc(S(N)(=O)=O)c2)nnc1C1CCCCC1 | -15.6% | -2.8% | x | x
COC(=O)C(C)(C)NC(=O)c1cccs1 | -15.4% | x | -3.8 | -4.5
CC(C)C[C@@H](CN=[N+]=[N-])N1CCN(Cc2ccccc2)CCC1=O | u | 22.1% | -0.8 | -2.2
COc1cc(C2c3c(oc4ccccc4c3=O)C(=O)N2c2nccs2)ccc1O (stereo unspecified) | -6.6% | -2.9% | 0.7 | -4.1
SMILES | Pf growth 96h | Pf growth 48h | Cycloheximide cs | Shiga toxin inh
O=C(Nc1ccc2nc3n(c(=O)c2c1)CCCCC3)C(=O)N1CCN(c2ccccc2F)CC1 | 68.4% | u | -8.2 | -7.4
O=C(CCC(=O)N1CCN(c2ccc(O)cc2)CC1)c1cccs1 | 7.38µM* | 13.1µM* | 30.5* | 51.9*
COC(=O)c1ccc(OCC(O)CN(CC(C)C)CC(C)C)cc1 (stereo unspecified) | u | 13.1µM* | -2.6 | -20.4
CS(=O)(=O)c1cccc(C(=O)Nc2ccc(-c3nc4ccccc4[nH]3)cc2)c1 | u | u | 23.9 | 5.8
COc1ccccc1N1CCN(C(=O)C(C)CS(=O)(=O)c2ccc3c(c2)NC(=O)CS3)CC1 (stereo unspecified) | 45.4% | u | 8.4 | 11.7
CCOc1c(C(N)=O)cc([N+](=O)[O-])cc1[N+](=O)[O-] | 26.4% | -7.3% | -1.9 | -6.4
Cc1cc2c(c(=O)n1-c1ccccc1)C1O[C@](c3ccsc3)(Cc3ccccc31)O2 | 1.69µM* | u | 11.1 | i
Cc1cccc(C)c1NC(=S)N(Cc1cccs1)C1CCCC1 | u | 12.6% | 3.1 | -4.0
N#C/C(=C(/O)CO/N=C/c1ccccc1Cl)c1nc2ccccc2[nH]1 | 28.0% | 9.0% | 0.6 | -9.9
CC(=O)Nc1ccc(NC(=S)NC(=O)C2CC2)cc1 | 18.4% | u | 25.1* | 64.5*
O=C(CSCc1cccc(Cl)c1)N/N=C/c1ccc(OCC(=O)N2CCCCC2)cc1 | 6.9% | -5.9% | 13.0* | -2.8
CC(=O)c1cccc(NC(=O)NCc2cccnc2)c1 | -13.4% | 23.6% | -1.3 | 8.9
Fc1ccc(NC(=S)NCCc2ccccc2)c(F)c1F | -5.9% | u | 35.5* | 109.3*
Cc1ccc(OCC(=O)NCC2CCCO2)c(C)c1 (stereo unspecified) | 18.6% | 17.5% | 39.4* | 33.8
CC(C)Sc1nc2ncnc(N)c2[nH]1 | -19.8% | -21.9% | -0.8 | -16.4
C=CCn1c(SCc2csc(-c3ccc(Cl)cc3)n2)nnc1-c1ccccc1OC | u | 17.9% | 2.2 | 30.6
Cc1cc(NC(=O)C2Oc3ccccc3OC2C)no1 (stereo unspecified) | 13.4% | u | 7.6 | 9.4
O=C1NC2(CCCCC2)Cc2ccccc21 | 22.6% | -10.6% | -4.6 | 15.7
O=C(Nc1cccnc1)c1ccccc1O | x | 54.0% | 20.7* | 57.6*
Cc1ccc2nc(-c3ccncc3)c(NC3CCCC3)n2c1 | u | -23.6% | 5.9 | 4.8
CC(Oc1cccc(Cl)c1)C(=O)Nc1cc(S(=O)(=O)N2CCCCC2)ccc1N1CCOCC1 (stereo unspecified) | 10.4µM* | 10.4µM* | x | x
Cc1cccnc1NC(=O)Nc1ccc(Cl)cc1 | 20.3% | 128.2% | 25.2* | x
COc1cccc(OC)c1-c1cc(C(=O)NC2(C(=O)O)C3CC4CC(C3)CC2C4)nn1-c1ccc(C(=O)N(C)CCCN(C)C)cc1C(C)C (stereo unspecified) | x | x | -3.4 | -2.0
CC(=O)c1ccc(N(C(=O)c2csnn2)C(C(=O)NC(C)(C)C)c2cccs2)cc1 (stereo unspecified) | -3.5% | -23.1% | 1.2 | -10.7
CC(=O)c1c(C)[nH]c(C(=O)Nc2ccccc2Cl)c1C | 50.9% | 57.6% | 18.9 | 46.4*
SMILES | Pf growth 96h | Pf growth 48h | Cycloheximide cs | Shiga toxin inh
CCOc1cc(CNS(=O)(=O)c2ccc3c(c2)CC(=O)N3C)cc(OCC)c1OCC | 11.0% | -29.4% | -3.5 | -6.7
CCCCn1c(-c2ccccc2)cnc1SCC(=O)NCCc1ccc(OC)c(OC)c1 | 0.5% | 3.2% | 20.5* | 131.8*
CSc1sccc1/C=C(/C#N)C(=O)c1ccco1 | 12.2% | 20.2% | 11.4 | 18.2
CCCCNC(=O)COC(=O)c1c2c(nc3ccccc13)/C(=C/c1cccs1)CC2 | u | -24.8% | 51.8* | 103.6*
CC(NS(=O)(=O)c1ccc2c(c1)C(C)(C)C(=O)N2C)c1ccccc1 (stereo unspecified) | -0.3% | -22.7% | -3.9 | 20.3
Cc1cccc(C)c1NC(=O)CN1C(=O)NC(C)(CCc2ccccc2)C1=O (stereo unspecified) | 0.0% | -6.8% | 1.3 | -1.9
COc1ccc(C(C(=O)NC(C)(C)C)N(C(=O)Cn2nnc3ccccc32)c2cccc(C(C)=O)c2)cc1O (stereo unspecified) | -5.6% | -5.5% | 0.4 | -3.0
CC(=O)c1cccc(NS(=O)(=O)c2ccc(N/C=C/C(=O)c3ccc(F)cc3)cc2)c1 | u | u | 46.2* | 110.1*
O=c1cnc2ccccc2n1Cc1ccccc1C(F)(F)F | -13.4% | 4.6% | -3.9 | -3.4
